Measurements taken from PubChem BioAssay.
Calls of active or inactive are those of the source.

Columns and labels:
[1] = small molecules captured by biotinylated probe aFSTL3 – biochemical, small-molecule microarray, fluorescence 635/667, stem cell growth factor project, primary screen (AID 1064); settings: higher = more signal;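 further: measures binding of the biotinylated anti-FSTL3 antibody to printed compounds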
[2] = binders from COS7 lysate, DM2A8 probe, primary screen, torsin A project, cell lysate, small-molecule microarray, fluorescence 635/667 (AID 1065); settings: higher = more signal, COS7 lysate expressing mutant human TOR1A
[3] = small molecules captured by biotinylated probe aFGF2 – biochemical, small-molecule microarray, fluorescence 635/667, stem cell growth factor project, primary screen (AID 1067); settings: higher = more signal;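 further: measures binding of biotinylated aFGF2 protein to printed compounds on slides; z-score merges feature fluorescence and signal-to-noise across triplicate slides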
[4] = small molecules captured by biotinylated probe aFGF10 – biochemical, small-molecule microarray, fluorescence 635/667, stem cell growth factor project, primary screen (AID 1071); settings: higher = more signal;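 further: score merges 667 nm spot intensity and signal to noise from triplicate slides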
[5] = target: Neurogenic locus notch homolog protein 2 (Homo sapiens) (UniProt Q04721); test: small molecules binding Notch2 protein – biochemical, small-molecule microarray, 635 nm fluorescence, stem cell growth factors, primary screen (AID 1073); settings: higher = more signal
[6] = target: Pro-neuregulin-1, membrane-bound isoform (Homo sapiens) (UniProt Q02297); test: small molecules binding neuregulin-1 protein – biochemical, small-molecule microarray, fluorescence 635/667, psychiatric disease protein project, primary screen (AID 1075); settings: NRG1 binding, 635 nm fluorescence, higher = more signal;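 further: score combines 667 nm spot fluorescence with signal to noise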
[7] = test system: Neuregulin-1 EGF-like domain; test: small molecules binding NRG1 EGF domain – biochemical, small-molecule microarray, 635 nm fluorescence, primary screen (AID 1081); settings: higher = more signal;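 further: binding of the protein to compounds printed on small-molecule microarray slides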
[8] = FRG1 expression reporter modulators in myotubes – cell-based, C2C12 myotubes, firefly/Renilla luciferase, luminescence, FRG1 inhibition for FSHD, primary screen (AID 1084); settings: FRG1 promoter luciferase, higher = more signal, called active from +8 up or from −8 down
[9] = small molecules captured by biotinylated probe aFST – biochemical, small-molecule microarray, fluorescence 635/667, stem cell growth factor project, primary screen (AID 1086); settings: higher = more signal;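 further: score merges 667 nm fluorescence with signal-to-noise of each printed compound spot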
[10] = binders of probe aHhip on microarray, primary screen, stem cell growth factor project, biochemical, small-molecule microarray, fluorescence 635/667 (AID 1087); settings: higher = more signal;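 further: score merges spot fluorescence at 667nm with spot signal to noise ratio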

Neurogenic locus notch homolog protein 2 (Homo sapiens), sequence (Q04721 whole entry, looked up, canonical isoform): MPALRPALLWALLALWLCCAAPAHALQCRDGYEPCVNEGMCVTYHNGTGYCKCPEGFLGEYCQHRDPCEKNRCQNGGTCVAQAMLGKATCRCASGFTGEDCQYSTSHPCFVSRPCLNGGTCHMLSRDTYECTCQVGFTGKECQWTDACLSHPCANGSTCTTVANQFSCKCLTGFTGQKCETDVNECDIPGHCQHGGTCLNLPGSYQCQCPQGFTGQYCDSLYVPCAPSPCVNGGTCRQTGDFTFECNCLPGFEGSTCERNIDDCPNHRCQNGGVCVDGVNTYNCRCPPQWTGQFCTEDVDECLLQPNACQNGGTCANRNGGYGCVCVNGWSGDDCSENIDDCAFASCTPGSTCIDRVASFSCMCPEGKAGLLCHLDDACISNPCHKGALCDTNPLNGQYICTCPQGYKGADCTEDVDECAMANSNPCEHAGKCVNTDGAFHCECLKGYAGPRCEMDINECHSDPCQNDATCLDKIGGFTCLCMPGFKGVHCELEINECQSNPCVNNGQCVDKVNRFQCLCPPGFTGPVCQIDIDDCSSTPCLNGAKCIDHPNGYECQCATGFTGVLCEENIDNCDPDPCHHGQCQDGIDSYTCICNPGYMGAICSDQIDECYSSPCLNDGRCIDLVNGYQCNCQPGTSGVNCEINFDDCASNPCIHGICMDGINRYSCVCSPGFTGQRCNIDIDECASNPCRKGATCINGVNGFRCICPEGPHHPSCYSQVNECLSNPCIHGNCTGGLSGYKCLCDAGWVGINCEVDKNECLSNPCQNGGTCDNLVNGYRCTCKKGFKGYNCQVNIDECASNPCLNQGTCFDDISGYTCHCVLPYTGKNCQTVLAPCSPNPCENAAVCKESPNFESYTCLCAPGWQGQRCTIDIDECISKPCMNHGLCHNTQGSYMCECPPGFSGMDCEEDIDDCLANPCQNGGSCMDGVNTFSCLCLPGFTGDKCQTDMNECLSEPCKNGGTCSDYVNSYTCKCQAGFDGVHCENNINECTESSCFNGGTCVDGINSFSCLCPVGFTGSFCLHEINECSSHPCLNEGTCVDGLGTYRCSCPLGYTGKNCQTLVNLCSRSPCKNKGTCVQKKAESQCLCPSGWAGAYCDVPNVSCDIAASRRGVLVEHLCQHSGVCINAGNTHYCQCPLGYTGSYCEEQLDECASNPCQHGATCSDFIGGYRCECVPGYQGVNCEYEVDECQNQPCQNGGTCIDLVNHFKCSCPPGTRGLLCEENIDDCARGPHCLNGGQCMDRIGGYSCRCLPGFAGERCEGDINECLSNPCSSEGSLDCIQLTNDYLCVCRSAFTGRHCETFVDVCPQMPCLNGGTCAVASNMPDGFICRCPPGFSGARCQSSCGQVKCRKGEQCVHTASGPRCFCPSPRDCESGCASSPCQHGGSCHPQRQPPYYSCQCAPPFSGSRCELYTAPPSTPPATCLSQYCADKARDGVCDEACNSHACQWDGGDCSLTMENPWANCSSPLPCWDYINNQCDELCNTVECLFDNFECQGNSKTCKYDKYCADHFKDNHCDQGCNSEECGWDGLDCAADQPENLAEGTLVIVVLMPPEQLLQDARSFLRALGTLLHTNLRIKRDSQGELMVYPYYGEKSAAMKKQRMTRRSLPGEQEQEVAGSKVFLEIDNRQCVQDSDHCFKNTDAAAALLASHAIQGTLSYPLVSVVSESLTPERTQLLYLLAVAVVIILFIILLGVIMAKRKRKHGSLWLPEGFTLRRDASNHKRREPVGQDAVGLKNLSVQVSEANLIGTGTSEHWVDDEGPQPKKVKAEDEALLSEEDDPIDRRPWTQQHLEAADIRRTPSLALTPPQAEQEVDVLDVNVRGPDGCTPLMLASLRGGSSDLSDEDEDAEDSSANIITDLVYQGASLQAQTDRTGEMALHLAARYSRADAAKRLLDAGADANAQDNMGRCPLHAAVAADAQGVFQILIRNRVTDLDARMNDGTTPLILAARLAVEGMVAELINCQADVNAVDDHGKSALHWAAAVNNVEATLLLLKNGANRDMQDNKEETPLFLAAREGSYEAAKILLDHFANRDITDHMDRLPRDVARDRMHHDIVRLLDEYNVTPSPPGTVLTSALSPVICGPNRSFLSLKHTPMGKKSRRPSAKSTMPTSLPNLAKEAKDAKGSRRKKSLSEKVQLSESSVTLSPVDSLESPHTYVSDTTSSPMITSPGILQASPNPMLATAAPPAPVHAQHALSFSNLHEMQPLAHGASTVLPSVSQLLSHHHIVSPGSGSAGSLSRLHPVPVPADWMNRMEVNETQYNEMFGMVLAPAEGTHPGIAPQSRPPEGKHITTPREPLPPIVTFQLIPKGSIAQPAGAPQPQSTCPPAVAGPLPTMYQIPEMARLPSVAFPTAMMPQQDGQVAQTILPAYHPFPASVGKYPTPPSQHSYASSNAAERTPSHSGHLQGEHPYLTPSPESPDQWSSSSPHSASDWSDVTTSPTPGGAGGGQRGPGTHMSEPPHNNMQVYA
Pro-neuregulin-1, membrane-bound isoform (Homo sapiens), sequence (Q02297 whole entry, looked up, the tested form may be a part, canonical isoform): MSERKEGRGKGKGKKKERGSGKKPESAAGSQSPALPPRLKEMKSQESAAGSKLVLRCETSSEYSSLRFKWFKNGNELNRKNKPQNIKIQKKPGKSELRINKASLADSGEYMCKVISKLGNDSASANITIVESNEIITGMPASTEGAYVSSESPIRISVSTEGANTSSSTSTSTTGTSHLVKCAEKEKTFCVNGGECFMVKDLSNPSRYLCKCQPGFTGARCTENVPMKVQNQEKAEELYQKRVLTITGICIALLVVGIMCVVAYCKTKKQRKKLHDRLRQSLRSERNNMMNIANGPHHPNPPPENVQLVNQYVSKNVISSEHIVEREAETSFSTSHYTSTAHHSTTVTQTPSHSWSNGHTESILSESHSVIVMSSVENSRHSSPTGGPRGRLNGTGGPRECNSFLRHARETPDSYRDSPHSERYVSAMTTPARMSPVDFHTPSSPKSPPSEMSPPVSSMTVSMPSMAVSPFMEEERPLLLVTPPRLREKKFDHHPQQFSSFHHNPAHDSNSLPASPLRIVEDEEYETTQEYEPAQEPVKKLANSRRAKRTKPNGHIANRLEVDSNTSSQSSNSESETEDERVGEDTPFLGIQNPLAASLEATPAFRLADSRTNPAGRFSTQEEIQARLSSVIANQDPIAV

SMILES | composite z-score [1] | composite z-score [2] | composite z-score [3] | composite z-score [4] | composite z-score [5] | composite z-score [6] | composite z-score [7] | z-score [8] | composite z-score [9] | composite z-score [10]
CCOC(=O)C[C@H]1[C@H](OC(=O)Cc2ccc3c(c2)OCO3)[C@@H](NC(=O)C2CCCCC2)c2cc(OCCCO)ccc2N1C(=O)c1ccccc1 | 0.0113 | -0.155 | -0.112 | 0.117 | 0.0925 | -0.127 | 0.65 | -1.14 (inactive) | -0.0611 | -0.0994
[N-]=[N+]=Nc1ccccc1[C@@H]1OC(c2ccc(OCCCO)cc2)=N[C@]1(Cc1ccccc1)C(=O)O | -0.0974 | 0.396 | -0.0178 | 0.366 | 0.828 | 1.42 | 1.22 | 0.235 (inactive) | 1.39 | -0.126
COc1cc2c(cc1O)C(C1CC1)N(C)CC2 (stereo not given) | 0.646 | -0.616 | -0.104 | -0.874 | -0.531 | 0.63 | -0.197 | 0.0877 (inactive) | -0.406 | -0.0994
COC(=O)[C@@H]1N=C(c2ccc(OCCCO)cc2)O[C@@H]1C | 0.0684 | 0.331 | -0.0627 | 0.509 | 0.108 | -0.519 | 0.155 | 5.05 (inactive) | 0.195 | 0.0139
C=C(COC)/C(=C/C[C@H](OC(=O)c1ccncc1)c1ccc(CO)o1)c1cnc2ccccc2c1 | 0.138 | 0.47 | -0.124 | 0.741 | 1.21 | 0.98 | 1.14 | 1.29 (inactive) | -0.0236 | -0.113
COC(=O)[C@@]1(Cc2ccc(F)cc2)[C@H]2c3cc(C(=O)N4CCCC4)n(Cc4ccc(C)c(F)c4F)c3C[C@H]2CN1C(=O)c1ccccc1 | 0.573 | -0.0621 | -0.0887 | -0.227 | 1.11 | 1.29 | 1.35 | 2.59 (inactive) | 0.409 | -0.0618
COc1ccc([Si](C)(C)[C@H]2[C@H](CC(=O)N3CCC[C@H]3CO)O[C@@]3(C(=O)N(Cc4ccc(N5CCOC5=O)cc4)c4ccccc43)[C@@H]2C)cc1 | -0.591 | 0.582 | -0.043 | 0.44 | 1.15 | 1.1 | 1.21 | -4.09 (inactive) | 0.268 | -0.0237
CCCC[C@@H]1C[C@H]1[C@@H](NC(=O)c1cccs1)c1ccccc1C(F)(F)F | 0.015 | 0.871 | 0.326 | 0.256 | 0.803 | 1.8 | 1.1 | -0.0362 (inactive) | -0.517 | -0.115
NC(=O)[C@H]1[C@@H]2C(=O)O[C@@H](c3ccccc3)[C@@H](c3ccccc3)N2[C@@H](c2ccc(OCCO)cc2)[C@]12C(=O)Nc1ccc(C#CCCO)cc12 | 0.127 | 0.685 | -0.0524 | 0.715 | 0.874 | 0.874 | 1.02 | 1.7 (inactive) | 0.232 | -0.275
COC(=O)[C@@]1(Cc2ccc(F)cc2)[C@H]2c3cc(C(=O)N(C)C)n(CCc4ccc(OC)c(Br)c4)c3C[C@H]2CN1C(=O)c1ccccc1 | 0.859 | -0.694 | 0.361 | 0.675 | 0.716 | 0.988 | 1.29 | 3.92 (inactive) | 1.48 | 0.424
CN1C(=O)C2C=CC(C(O)c3cccn3C)N(Nc3ccc([N+](=O)[O-])cc3[N+](=O)[O-])C2C1=O (stereo not given) | 0.108 | -0.0125 | 0.157 | 0.162 | 1.05 | 0.392 | 0.828 | 0.351 (inactive) | 0.477 | -0.0631
C=CC[C@]1(C(=O)N2CCOCC2)COC(c2ccc(OCCCO)cc2)=N1 | 0.0944 | 1.47 | 0.075 | -0.151 | 0.0759 | 1.52 | 1.39 | 0.683 (inactive) | 0.219 | -0.249
O=C(O)[C@@H]1C[C@@H]2C(=O)N3CCC[C@H]3C(=O)N2[C@@H]1c1ccc(O)cc1 | 1.18 | 0.607 | -0.0058 | 0.0314 | 0.0995 | 0.956 | 1 | 7.28 (inactive) | 0.387 | 0.35
CCOC(=O)C1=C[C@@H](C(C)C)N(S(=O)(=O)c2ccc(C)cc2)[C@H]1c1ccc(C(F)(F)F)cc1 | -0.235 | 0.231 | 0.112 | 1.05 | 1.67 | 0.497 | 1.22 | -2.54 (inactive) | 1.69 | 0.0873
